Screening data as filed in PubChem.
A selection: hits, their analogues and other compounds. The true share with any hit is near 7.6%.
SW480 rereplic – induces DNA re-replication in SW480 colon adenocarcinoma cells; SW480 DNA re-replication, Hoechst DNA content imaging, 48 h; Potency, µM (titrated, usually from 46.1 µM), most hits filed as activators; hit rate 1.8% among 340,000; note: nearly all actives have a fitted effect of over 55% in size
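SW480 cells exposed to compounds for 48 hr at 37 C, 5% CO2, then Hoechst-stained 40 min. Nuclear DNA content imaged by fluorescence scanning (405 nm excitation, 500-530 nm emission); re-replication scored as increased high-intensity nuclei.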
KCNH2 WT inh – inhibitors of human wildtype KCNH2 potassium channel | U2OS, BacMam KCNH2, thallium flux FluxOr; active compounds read low | AID 720551 | hit rate 0.37% among 340,000 | activity change, % at 1.84 µM | Q12809;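 active = maximum activity change below -70%; inconclusive = maximum activity change between -70% and -50%; inactive = maximum activity change above -50%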
Target sequence (Q12809 whole entry, looked up): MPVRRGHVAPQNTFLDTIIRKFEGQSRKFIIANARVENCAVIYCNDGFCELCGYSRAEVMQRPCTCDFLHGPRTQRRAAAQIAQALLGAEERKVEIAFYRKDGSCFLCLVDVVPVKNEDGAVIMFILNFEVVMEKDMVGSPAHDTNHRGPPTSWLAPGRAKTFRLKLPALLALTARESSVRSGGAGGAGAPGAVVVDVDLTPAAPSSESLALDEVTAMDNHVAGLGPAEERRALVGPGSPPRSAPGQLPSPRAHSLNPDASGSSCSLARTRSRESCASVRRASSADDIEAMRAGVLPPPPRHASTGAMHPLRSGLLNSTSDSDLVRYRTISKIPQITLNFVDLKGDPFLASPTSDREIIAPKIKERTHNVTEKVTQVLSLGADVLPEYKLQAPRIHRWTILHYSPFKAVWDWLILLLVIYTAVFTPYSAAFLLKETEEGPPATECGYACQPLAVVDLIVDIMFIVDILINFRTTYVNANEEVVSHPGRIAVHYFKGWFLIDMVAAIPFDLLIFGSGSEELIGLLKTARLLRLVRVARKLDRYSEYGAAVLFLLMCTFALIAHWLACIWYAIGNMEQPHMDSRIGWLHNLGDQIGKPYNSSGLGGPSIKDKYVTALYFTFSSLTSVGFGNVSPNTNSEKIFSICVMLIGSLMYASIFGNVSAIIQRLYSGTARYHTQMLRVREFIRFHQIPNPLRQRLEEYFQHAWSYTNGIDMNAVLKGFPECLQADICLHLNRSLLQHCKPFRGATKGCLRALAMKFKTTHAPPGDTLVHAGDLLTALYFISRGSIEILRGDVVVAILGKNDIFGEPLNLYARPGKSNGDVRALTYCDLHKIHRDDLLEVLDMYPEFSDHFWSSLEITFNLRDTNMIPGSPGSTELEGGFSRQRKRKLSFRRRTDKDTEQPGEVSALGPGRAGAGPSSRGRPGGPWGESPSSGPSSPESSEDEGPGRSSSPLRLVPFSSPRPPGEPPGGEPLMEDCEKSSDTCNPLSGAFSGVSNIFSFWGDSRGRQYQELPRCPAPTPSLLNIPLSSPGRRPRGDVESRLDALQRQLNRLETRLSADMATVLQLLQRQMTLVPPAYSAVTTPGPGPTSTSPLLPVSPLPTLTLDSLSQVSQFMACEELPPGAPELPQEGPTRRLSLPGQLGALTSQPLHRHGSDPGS
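U2OS cells transduced with wild-type KCNH2 virus are loaded with FluxOr dye for 45 min, and thallium flux is measured in kinetic reads before and after stimulation buffer. Rate constants are normalized to DMSO controls.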
KCNH2 3.1 inh – KCNH2 3.1 (human) potassium channel inhibition. U2OS KCNH2 3.1, thallium flux FluxOr; active compounds read low. activity change, % (tested at about 1.8 µM). hit rate 0.95% among 340,000;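 active = maximum activity change below -70%; inconclusive = maximum activity change from -70% to -50%; inactive = maximum activity change above -50%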;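 note: thallium influx rate constant from kinetic fluorescence after stimulation buffer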
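We transduce U2OS cells with the mutant 3.1 virus, culture them overnight, load FluxOr with Red40 quencher for 45 min, then add stimulation buffer and read kinetically for 2 min to derive a normalized rate constant.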
KB-V1 cytotox – kills drug-selected multidrug resistant KB-V1 cells; KB-V1 MDR cells viability, CellTiter-Glo, 72 h; AID 1347076; Potency, µM (doses to about 46.1 µM), actives largely listed as cytotoxic; hit rate 3.4% among 400,000; note: nearly all actives have a fitted effect of over 60% in size
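Potencies derive from concentration-effect curves fitted to normalized luminescence (CellTiter-Glo) of KB-V1 cells treated for 72 h at 37 degrees C in phenol-red-free DMEM containing 10% FBS.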
KB-3-1 tox – kills parental KB-3-1 adenocarcinoma cells. KB-3-1 viability, CellTiter-Glo ATP luminescence, 72 h. Potency, µM (highest dose often 46.1 µM), hits mostly cytotoxic. hit rate 1.4% among 400,000. AID 1347075; note: nearly all actives have a fitted effect of over 60% in size
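Parental KB-3-1 adenocarcinoma cells in phenol-red-free DMEM with 10% FBS were pin-treated with compounds at several concentrations, incubated 72 h at 37 °C, and viability read by CellTiter-Glo luminescence; concentration-effect curves were fitted after normalization.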
MCF10A rereplic – induces DNA re-replication in MCF 10a normal breast cells | MCF 10A DNA re-replication, Hoechst nuclear intensity, 48 h | Potency, µM (titrated, usually from 46.1 µM), hits mostly activators | hit rate 2.9% among 350,000; note: nearly all actives have a fitted effect of over 50% in size
Hits are given with their value; i = inactive; ? = inconclusive; nt = no result given. Unless noted, calls come from the whole dose curve; as a rule, active = well fitted curve in the direction sought with a large enough effect; inconclusive = small, poorly fitted or top-dose-only effect, or another doubt; inactive = no such curve, though single readings can be large; an effect the other way counts as inactive or inconclusive.

SMILES	SW480 rereplic	KCNH2 WT inh	KCNH2 3.1 inh	KB-V1 cytotox	KB-3-1 tox	MCF10A rereplic
O=C(CSc1nc(Nc2ccccc2)nc(N2CCOCC2)n1)Nc1ccc(Br)cc1F	?	i	i	i	i	14.6µM
O=C(c1sc2cc([N+](=O)[O-])ccc2c1Cl)N1CCOCC1	i	-97	i	i	i	i
CN(C)S(=O)(=O)c1cccc(-c2nn(-c3ccccc3)cc2/C=C2\SC(=S)NC2=O)c1	i	i	i	?	?	?
CCn1c(N2CCN(S(=O)(=O)c3ccc(OC)cc3)CC2)nc2ccccc21	i	i	i	13µM	i	i
COc1cc2c(NC3CCN(C)CC3)nc(N3CCCCC3)nc2cc1OCCOCCN(C)C	nt	nt	nt	i	i	nt
COc1ccc(C(=O)Nn2c(SCC(=O)NC3CCCCC3)nc3ccccc3c2=O)cc1	i	i	i	18µM	i	i
CN(C)S(=O)(=O)c1cccc(NC(=O)COc2ccccc2C(=O)NCc2ccccc2)c1	i	i	i	10.3µM	?	i
CCOc1ccc(OCCCC(=O)N2CCN(S(=O)(=O)c3ccc(Cl)cc3)CC2)cc1	i	i	i	?	i	i
CCOC(=O)N1CCN(Cc2nc(-c3ccc(OC)cc3)no2)CC1	i	i	i	8.2µM	i	i
COc1ccc(NC(=O)C(C)SCc2ccccc2)cc1OC (stereo unspecified)	i	i	i	23µM	i	i
CC(=O)c1c(C)oc2ccc(NS(=O)(=O)c3ccc(C(C)C)cc3)cc12	nt	nt	nt	?	20.6µM	nt
Cc1cc(NC(=O)/C=C/c2cccc(F)c2)n(-c2nc3ccccc3[nH]2)n1	?	i	i	?	?	16µM
CN(C(=O)COC(=O)c1cc([N+](=O)[O-])ccc1Cl)c1ccccc1	i	i	i	i	i	i
O=C1N=C(N2CCN(c3ccccc3)CC2)SC1Cc1ccccc1 (stereo unspecified)	i	i	i	16µM	i	i
O=C(NCCCN1CCOCC1)c1ccc(CSCc2cccc(Cl)c2)o1	i	i	i	i	i	?
CCc1ccc(CNC(=O)Cn2nc(-c3ccc(Cl)cc3)ccc2=O)cc1	nt	nt	nt	?	i	nt
CC(Oc1ccc(C(=O)c2ccccc2)cc1)C(=O)N1CCOCC1 (stereo unspecified)	i	i	i	i	i	i
c1ccc(CNc2nc(-c3ccccn3)nc3ccccc23)cc1	i	i	i	i	16µM	i
O=[N+]([O-])c1cccc2nc3ccccc3c(NCCCn3ccnc3[N+](=O)[O-])c12	?	i	i	0.73µM	i	?
COc1ccc(S(=O)(=O)N(C)CC(=O)Nc2ccccc2C(F)(F)F)cc1Cl	i	i	i	15µM	i	i
COc1cccc(C=NN(C)c2c([N+](=O)[O-])cc(C(F)(F)F)cc2[N+](=O)[O-])c1O	nt	nt	nt	?	i	nt
COc1ccc(C(=O)CN2CCN(c3ccc(Cl)cc3)CC2)cc1OC	i	i	i	i	i	i
CCCCCn1c(=NC(=O)c2cccnc2)c(C#N)cc2c(=O)n3cccc(C)c3nc21	8.2µM	i	i	i	i	13µM
O=C(CSc1nnnn1-c1ccccc1)N1CCc2ccccc2C1	i	i	i	14.6µM	i	i
CCc1ccc(N2C(=O)Cc3c2nc(N)c(C#N)c3N)cc1	i	i	i	?	i	i
COc1ccc(C(C(=O)NC2CCCCC2)N(C(=O)CCl)c2ccc(Cl)cc2)cc1 (stereo unspecified)	?	i	i	?	5.8µM	?
C[C@@H]1COC(=O)[C@H](NC(=O)OCC2c3ccccc3-c3ccccc32)C/C=C\C[C@@H](CC(=O)N(CCO)Cc2ccccc2)C(=O)N1	i	i	i	i	i	i
Cc1oc2c(O)c(O)ccc2c(=O)c1-c1ccccc1	?	i	i	?	i	i
Cc1sc2ncnc(SCC(=O)Nc3ncccc3O)c2c1C	i	i	i	?	?	i
Cc1ccc(CN(C(=O)COc2ccc([N+](=O)[O-])cc2)c2ccccn2)cc1	nt	nt	nt	?	i	nt
